Sampled rows, rich in hits. Any-hit rate of the full collection: about 11%.
MCF10A rerep – inducers of DNA re-replication in MCF 10A breast cells; MCF 10A DNA re-replication, Hoechst nuclear intensity, 48 h; Potency, µM (top dose mostly 46.1 µM), for the others: top-dose activity, positive = re-replication, hits mostly activators; 2.9% of 350,000 active; AID 624296; further: potency means the concentration at half of the fitted maximal effect; % of control where 0% means no effect; nearly all actives have a fitted effect of over 50% in size
RORgamma inh – ROR gamma (mouse) transcription inhibition | P51450 | Drosophila S2 Gal4-RORgamma UAS-luciferase reporter, 20 h | Potency, µM (highest dose often 53.6 µM), inactives show at the highest dose activity change, negative = inhibition, actives largely listed as inhibitors | 5.4% of 310,000 active | AID 2551; further: potency means the concentration at half of the fitted maximal effect; on the % scale 0 is the no-effect control and ±100 the full control effect; nearly all actives have a fitted effect of over 60% in size
Target sequence (P51450 whole entry, looked up, the tested form may be a part): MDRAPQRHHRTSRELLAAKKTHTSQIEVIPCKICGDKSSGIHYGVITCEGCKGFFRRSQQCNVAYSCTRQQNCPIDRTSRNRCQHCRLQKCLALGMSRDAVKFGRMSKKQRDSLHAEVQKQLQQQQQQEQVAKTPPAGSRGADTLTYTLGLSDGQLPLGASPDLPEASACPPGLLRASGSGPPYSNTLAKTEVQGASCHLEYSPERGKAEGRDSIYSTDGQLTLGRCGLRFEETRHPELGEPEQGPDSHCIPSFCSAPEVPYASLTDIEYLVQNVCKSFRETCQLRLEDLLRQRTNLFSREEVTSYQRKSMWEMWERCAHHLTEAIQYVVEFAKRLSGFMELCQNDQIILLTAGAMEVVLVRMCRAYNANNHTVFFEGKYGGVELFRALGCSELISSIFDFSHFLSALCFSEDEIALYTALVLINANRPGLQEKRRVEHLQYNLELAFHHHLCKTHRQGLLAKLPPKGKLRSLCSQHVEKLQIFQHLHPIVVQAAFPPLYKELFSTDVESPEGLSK
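Using a luciferase readout, inhibitors were identified by reduced reporter activity in Drosophila cells coexpressing a copper-inducible Gal4–ROR gamma fusion and UAS-driven Photinus luciferase, incubated 20 hr after 700 uM copper sulfate.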
SW480 rerep – induces DNA re-replication in SW480 colon adenocarcinoma cells; SW480 DNA re-replication, Hoechst DNA content imaging, 48 h; Potency, µM (series often up to 46.1 µM), inactives show at the top dose re-replication activation, actives largely listed as activators; 1.8% of 340,000 active; AID 624297; further: potency means the concentration at half of the fitted maximal effect; % of control where 0% means no effect; nearly all actives have a fitted effect of over 55% in size
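250 cells/well; 23 nL cpd via pin tool; 48 hr, 37 C, 5% CO2; Hoechst 40 min; imager read of total nuclear intensity, ex 405/em 500-530 nm.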
VP16 counter – counter-screen for ROR gamma inhibitors: Gal4-VP16 reporter; Potency, µM (titrated, usually from 53.6 µM), without a hit: at the highest dose activity, negative = inhibition, hits mostly inhibitors; Drosophila S2 Gal4-VP16 UAS-luciferase, luminescence, 20 h; 3.5% of 310,000 active;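 further: Gal4-VP16 expression switched on by copper sulfate through the metallothionein promoter; potency means the concentration at half of the fitted maximal effect; on the % scale 0 is the no-effect control and ±100 the full control effect; nearly all actives have a fitted effect of over 50% in size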
IL1B secr inh – inhibitors of inflammasome signaling (IL-1 beta secretion); activity change, % at 57.5 µM; 4.7% of 360,000 active; THP-1 LPS/ATP IL-1B secretion, AlphaLISA, 16 h; active compounds read low; in the data active means activity change below about -50%; inconclusive means mostly about -30% to -49%; further: on the % scale 0 is the no-effect control and ±100 the full control effect
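THP-1 cells pretreated 1 hr with compounds (up to 57.5 uM final), then stimulated with LPS (250 ng/mL final) plus ATP (1.25 mM final); secreted IL-1B measured by AlphaLISA after 16 hr, decreased signal indicating inhibition.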
* hit, by the source's call; ? = inconclusive; . = no result given; ! = not confirmed by another sample; [ ] = remark or other dose. Unless noted, the call rests on the fitted dose curve; in most records, active means well fitted curve in the direction sought with a large enough effect; inconclusive means small, poorly fitted or top-dose-only effect, or another doubt; inactive means no such curve, though single readings can be large; an effect the other way counts as inactive or inconclusive.

SMILES | MCF10A rerep | RORgamma inh | SW480 rerep | VP16 counter | IL1B secr inh
COc1ccc(NCc2ccc([N+](=O)[O-])s2)c(OC)c1 | 3% | 12% | . | 11µM* | -8
CCN(Cc1ccncc1)C(=O)c1cc(COc2ccc(C)c(C)c2)on1 | 7% | 91% | -4% | ? | -53*
Cn1c(CN2CCCC2)nc2cc(NC(=O)c3ccc(Cl)cc3)ccc21 | ? | -1% | -2% | -10% | -9
O=C(N/N=C/c1ccccn1)c1[nH]c2ccc([N+](=O)[O-])cc2c1-c1ccccc1 | ? | 5µM* | ? | 2%[10 µM] | -5
CCOC(=O)c1csc(-c2ccc(COC(=O)c3ccccc3)o2)n1 | . | . | . | . | 22
Cc1ccc(C(=O)c2oc3ccc(Cl)cc3c2NC(=O)CN2CCN(C)CC2)cc1 | ? | ? | ? | ? | -57*
C/C(CC(=O)Nc1ccc(C)c(Cl)c1)=N\NC(=O)c1cccc(O)c1 | -3% | -3% | -3% | 6% | 11
Cc1ccc(C(=O)OCC(=O)N2CCC(c3ccccc3)=N2)cc1 | 5% | . | -9% | . | -85*
CCCCNC(=O)[C@@H]1Cc2ccccc2N1C(=O)[C@H](N)CC | . | 10% | . | 9% | .
c1ccc2[nH]c(NCCCc3cnc[nH]3)nc2c1 | . | -16% | . | -13% | .
Cc1c2oc3c(C)ccc(C(=O)N[C@@H]4C(=O)N[C@H](C(C)C)C(=O)N5CCC[C@H]5C(=O)N(C)CC(=O)N(C)[C@@H](C(C)C)C(=O)O[C@@H]4C)c3nc-2c(C(=O)N[C@@H]2C(=O)N[C@H](C(C)C)C(=O)N3CCC[C@H]3C(=O)N(C)CC(=O)N(C)[C@@H](C(C)C)C(=O)O[C@@H]2C)c(N)c1=O | -12% | 0.022µM* | -5% | 20µM*! | .
O=c1[nH]c(CSc2ccccn2)nc2ccccc12 | -4% | ? | -1% | -28% | 30
CCN(CC(O)CON=C1c2ccccc2-c2ccccc21)S(=O)(=O)c1ccc(C)cc1 (stereo unspecified) | ? | 41% | 2% | ? | ?
O=C(c1ccc(CSc2nc3ccncc3[nH]2)cc1)N1CCCCCC1 | 5% | 3% | 2% | ? | 48
COc1cccc(CN(C)C(=O)C23CC4CC(CC(C4)C2)C3)c1 | 10% | -26% | 3% | 8% | -6
O=C(Nc1ccc(NC(=O)c2ccccc2Cl)cc1)c1cccnc1 | -5% | -10% | 1% | 2% | -20
S=C(Nc1ccccc1Cl)N1CCOCC1 | -4% | -5% | -7% | ? | -1
Cc1cccc(/C=C\c2ccccc2)n1 | . | ? | . | -6% | .
CN1CCN(C(c2ccc(Cl)cc2)c2cc(Cl)c3cccnc3c2O)CC1 (stereo unspecified) | ? | 3.2µM* | 11% | 1.4µM* | -64*
O=C(CC1(O)C(=O)Nc2ccccc21)c1cccc(-n2cccc2)c1 (stereo unspecified) | 1.5µM* | 23% | ? | -13% | -7
CC1(C)Cc2c(c(N3CCOCC3)nc3sc(-c4ccc(C(=O)O)o4)c(N)c23)CO1 | ? | ? | 19% | 3% | ?
Cc1cccc(NC(=O)CSc2nnc(-c3cc(C)n(-c4ccccc4)c3C)o2)c1C | 18% | ? | 0% | -12% | -80*
CC(C)(C)C1=CC(=O)C(N2CCOCC2)=CC1=O | 11% | 10µM* | 1% | ? | 35

Assay outcomes as filed in PubChem.
